ERb SRC1 inh = blocks coactivator binding to human estrogen receptor beta | Q92731 | TR-FRET ER-beta LBD / SRC1-Cy5 peptide binding; receptor agonist-loaded with 1 µM estradiol | inhibition, % at 25.6 µM | 86,000 compounds, 1.3% hits | AID 633;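 active means compounds whose percent inhibition of the receptor-coactivator binding signal exceeds about 50% in the single-dose screen, limit read from the data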;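 further: 0% = receptor plus peptide wells without compound and 100% = peptide-only wells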
ERa coact inh = ER-alpha (human) coactivator binding inhibition; 86,000 compounds, 1.7% hits; inhibition, % at 25.6 µM; AID 629; P03372; TR-FRET ER-alpha LBD / SRC-1 peptide, estradiol-bound; in the data active means inhibition above about 50%;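 further: 0% = receptor plus peptide control and 100% = peptide only without receptor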
Target sequence (P03372 whole entry, looked up, the tested form may be a part): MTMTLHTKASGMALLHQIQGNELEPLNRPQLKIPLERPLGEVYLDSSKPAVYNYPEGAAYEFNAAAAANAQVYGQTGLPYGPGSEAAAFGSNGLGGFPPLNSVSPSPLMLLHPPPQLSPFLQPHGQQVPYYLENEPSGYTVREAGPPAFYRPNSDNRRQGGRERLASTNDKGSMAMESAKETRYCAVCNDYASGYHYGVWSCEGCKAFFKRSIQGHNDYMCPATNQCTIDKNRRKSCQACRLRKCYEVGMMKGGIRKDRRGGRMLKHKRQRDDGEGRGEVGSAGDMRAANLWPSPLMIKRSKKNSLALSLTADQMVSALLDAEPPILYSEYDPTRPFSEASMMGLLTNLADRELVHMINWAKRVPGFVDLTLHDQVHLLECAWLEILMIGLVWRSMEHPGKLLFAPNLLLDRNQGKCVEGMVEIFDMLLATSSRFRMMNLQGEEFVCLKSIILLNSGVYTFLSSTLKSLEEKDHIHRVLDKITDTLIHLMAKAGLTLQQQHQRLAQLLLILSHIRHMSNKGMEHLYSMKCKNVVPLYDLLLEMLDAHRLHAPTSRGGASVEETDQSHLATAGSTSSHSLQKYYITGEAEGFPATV
ERa SRC1 pot = ER-alpha (human) coactivator binding potentiation; AID 639; 86,000 compounds, 1.3% hits; P03372; coactivator binding (% of control), % at 25.6 µM; TR-FRET ERalpha-LBD/SRC-Cy5 coactivator binding, 2 h; 100 = basal binding, no effect; in the data active means activity above about 200%;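 further: binding measured in presence of low estradiol as agonist stimulus; 0% = peptide alone without receptor and 100% = receptor with peptide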
Smad3 inh = blocks human Smad3 binding to FoxH1 peptide; TR-FRET Smad3/Dy647-FoxH1 peptide binding, europium anti-His; inhibition, % at 25 µM; 88,000 compounds, 0.29% hits; AID 630;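 active means compounds that reduce the energy-transfer binding signal between the protein and its labelled peptide by more than half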;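 further: 0% = Smad3 plus labelled peptide maximal FRET and 100% = peptide-only background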
An asterisk follows results filed as active; . = no result given; [ ] = remark or other dose. A selection: hits, their analogues and other compounds. The true share with any hit is near 3.7%.

SMILES	ERb SRC1 inh	ERa coact inh	ERa SRC1 pot	Smad3 inh
O=C(Cn1c(=O)oc2ccccc21)Nc1ccc(S(=O)(=O)N2CCCCC2)cc1	27	63*[fluorescence artefact?]	125	0
COC(CNc1cc(=O)oc2ccccc12)OC	-1	-4	97	-20
Cc1ccc(-c2n[nH]c(=S)n2/N=C/C=C/c2ccccc2[N+](=O)[O-])cc1	47	53*[fluorescence artefact?]	323*	23
OCCCN=C1CCCCC1	.	.	.	11
CCOc1cccc2cc(C(=O)NCc3cccnc3)c(=O)oc12	-1	4	174	-2
CCOC(=O)C1=C(O)/C(=C/c2ccc(CNC(=O)C(=O)Nc3ccc(C)cc3)o2)N=C1C	47	55*[fluorescence artefact?]	110	8
COc1cc(C(c2sc3nc(C)nn3c2O)N2CCN(c3ccccc3)CC2)cc(OC)c1OC (stereo unspecified)	-6	83*[fluorescence artefact?]	107	3
O=C(CSc1nc2ccccc2s1)CSc1nc2ccccc2s1	23	15	107	14
Cc1cccc(OCC(=O)Nc2nonc2NC(=O)COc2cccc(C)c2)c1	52*[fluorescence artefact?]	72*[fluorescence artefact?]	144	2
Cc1nc2c(ccc3nc(NC(=O)c4ccc5c(c4)OCCO5)sc32)s1	58*[fluorescence artefact?]	75*[fluorescence artefact?]	201*[fluorescence artefact?]	-5
Cc1ccc(C2=C(Cl)C(=O)C(c3ccc(C)cc3)=C(Cl)C2=O)cc1	.	.	.	52*
Cc1cc(C)cc(-n2c(=O)c3sccc3n(CC(=O)NCc3ccco3)c2=O)c1	80*[fluorescence artefact?]	-2	104	-2
CC1=CC2(O)OCCN(CCO)C2=CC1=O (stereo unspecified)	86*[fluorescence artefact?]	78*[fluorescence artefact?]	25	16
COc1cc(S(=O)(=O)NC(C)C)ccc1Cl	2	65*[fluorescence artefact?]	89	6
O=C1Nc2cc3c(cc2Sc2ccccc21)OCCO3	8	8	234*[fluorescence artefact?]	-2
Clc1ccc(CSc2ncnc3c2ncn3[C@@H]2CCCCO2)cc1	.	.	.	0
CCn1c(SCC(=O)Nc2ccc(NC(=O)c3ccco3)c(OC)c2)nc2ccccc2c1=O	43	65*	154	-17
N#Cc1ccc(Oc2nc(C(N)=O)cc(-c3ccccc3)n2)cc1	-3	15	100	-7
OC(Cn1cncn1)(c1ccccc1)c1ccccc1	3	-8	97	-17
COc1ccc2cc3cc(C(=O)Nc4ccc5c(c4)OCO5)oc3nc2c1	39	23	159	-17
NC(=O)C1CCN(C(c2ccccc2Cl)c2nnnn2Cc2ccc3c(c2)OCO3)CC1 (stereo unspecified)	11	6	93	6
C#CCn1c(=NC(=O)c2ccc(Br)s2)sc2cccc(OC)c21	43	57*[fluorescence artefact?]	333*[fluorescence artefact?]	-40
COc1cc2nc(NC(=O)c3ccccc3)[nH]c(=O)c2cc1OC	-1	0	124	2
Cc1cc(C)c(S(=O)(=O)N2CCC(C(=O)NCc3ccc(Cl)cc3Cl)CC2)c(C)c1	-1	-4	91	0
CCOC(=O)CSc1nc2cc(OC)ccc2cc1C#N	38	13	347*[fluorescence artefact?]	15
SMILES	ERb SRC1 inh	ERa coact inh	ERa SRC1 pot	Smad3 inh
CC(=O)Nc1ccc2c(c1)C(=Nc1ccc(C(=O)O)cc1)c1ccccc1-2	.	.	.	-3
COCCn1c(N)c(S(=O)(=O)c2cccs2)c2nc3ccccc3nc21	9	-5	126	18
CCOC(=O)N1CCN(c2cc(=O)n(-c3ccccc3Cl)c(=O)[nH]2)CC1	74*[fluorescence artefact?]	0	123	-5
CCCOc1ccc(Cc2nn3c(=O)/c(=C/c4ccco4)sc3nc2=O)cc1	16	38	92	12
Cc1cc2cc3c(cc2nc1SCC(=O)N1c2ccccc2CC1C)OCO3 (stereo unspecified)	48	51*[fluorescence artefact?]	162	-2
CCOC(=O)c1c(C)oc2c1c(C(c1cccnc1)N1CCN(C)CC1)c(O)c1ccccc12 (stereo unspecified)	64*[fluorescence artefact?]	77*[fluorescence artefact?]	51	8
Cc1ccc(-n2ncc3c(=O)[nH]c(SCC(=O)N4CCC(C)CC4)nc32)cc1C	18	8	346*[fluorescence artefact?]	25
CC1(C)CC(=O)c2sc(N3CCCCC3)nc2C1	-6	-5	117	6
Clc1ccccc1-c1ccc(CN2CCN(c3ccccc3)CC2)o1	7	-5	94	10
COC(=O)C1CN(S(=O)(=O)c2ccccc2)CCN1S(=O)(=O)c1ccccc1 (stereo unspecified)	-6	-9	101	8
CCNC(=O)NC(=O)COc1ccccc1C#N	-24	-25	332*[fluorescence artefact?]	-10
Cc1ccc(N2CC(C(N)=O)CC2=O)cc1C (stereo unspecified)	-33	-35	111	12

Source: PubChem
